# Assay results as given in the supplement of paper PMC4466140.
# Target: AgAbp1
# Assay: SPOT peptide array binding signal intensity (averaged, normalized) (arbitrary units (background-subtracted, floor 0; scale differs between SH3 domains)); higher = stronger binding of the SH3 domain to the peptide
# Method in brief: (§1)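 Four yeast species supplied the SH3 domains, which were expressed as GST fusions in E. coli BL21(DE3) and purified on glutathione Sepharose. Incubation with cellulose membranes carrying synthetic 15-mer peptides, cysteines exchanged for serines, ran overnight at 4°C at 10 μg/ml in TBS-based blocking buffer. Binding signal is reported as normalized, background-subtracted spot intensity averaged over replicates, in arbitrary units not shared between domains.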
row,Binder,SPOT peptide array binding signal intensity
1,ALFRLSFFFPLDPAY,90.5

# Target: AgBbc1
# Assay: as above
# Method in brief: as §1
row,Binder,SPOT peptide array binding signal intensity
1,ALFRLSFFFPLDPAY,59.5

# Target: AgBem1-D1
# Assay: as above
# Method in brief: as §1
row,Binder,SPOT peptide array binding signal intensity
1,ALFRLSFFFPLDPAY,487

# Target: AgBzz1-D1
# Assay: as above
# Method in brief: as §1
row,Binder,SPOT peptide array binding signal intensity
1,ALFRLSFFFPLDPAY,204

# Target: AgBzz1-D2
# Assay: as above
# Method in brief: as §1
row,Binder,SPOT peptide array binding signal intensity
1,ALFRLSFFFPLDPAY,161

# Target: AgCyk3
# Assay: as above
# Method in brief: as §1
row,Binder,SPOT peptide array binding signal intensity
1,ALFRLSFFFPLDPAY,40.5

# Target: AgFus1
# Assay: as above
# Method in brief: as §1
row,Binder,SPOT peptide array binding signal intensity
1,ALFRLSFFFPLDPAY,3740

# Target: AgHof1
# Assay: as above
# Method in brief: as §1
row,Binder,SPOT peptide array binding signal intensity
1,ALFRLSFFFPLDPAY,184

# Target: AgHse1
# Assay: as above
# Method in brief: as §1
row,Binder,SPOT peptide array binding signal intensity
1,ALFRLSFFFPLDPAY,2470

# Target: AgLsb1
# Assay: as above
# Method in brief: as §1
row,Binder,SPOT peptide array binding signal intensity
1,ALFRLSFFFPLDPAY,66

# Target: AgLsb4
# Assay: as above
# Method in brief: as §1
row,Binder,SPOT peptide array binding signal intensity
1,ALFRLSFFFPLDPAY,1960

# Target: AgMyo5
# Assay: as above
# Method in brief: as §1
row,Binder,SPOT peptide array binding signal intensity
1,ALFRLSFFFPLDPAY,6.5

# Target: AgNbp2
# Assay: as above
# Method in brief: as §1
row,Binder,SPOT peptide array binding signal intensity
1,ALFRLSFFFPLDPAY,796

# Target: AgRvs167
# Assay: as above
# Method in brief: as §1
row,Binder,SPOT peptide array binding signal intensity
1,ALFRLSFFFPLDPAY,40.7

# Target: AgSho1
# Assay: as above
# Method in brief: as §1
row,Binder,SPOT peptide array binding signal intensity
1,ALFRLSFFFPLDPAY,2320

# Target: AgSla1-D1-D2
# Assay: as above
# Method in brief: as §1
row,Binder,SPOT peptide array binding signal intensity
1,ALFRLSFFFPLDPAY,150

# Target: AgSla1-D3
# Assay: as above
# Method in brief: as §1
row,Binder,SPOT peptide array binding signal intensity
1,ALFRLSFFFPLDPAY,25.5

# Target: CaAbp1-D1
# Assay: as above
# Method in brief: as §1
row,Binder,SPOT peptide array binding signal intensity
1,ALFRLSFFFPLDPAY,494

# Target: CaAbp1-D2
# Assay: as above
# Method in brief: as §1
row,Binder,SPOT peptide array binding signal intensity
1,ALFRLSFFFPLDPAY,621

# Target: CaBbc1
# Assay: as above
# Method in brief: as §1
row,Binder,SPOT peptide array binding signal intensity
1,ALFRLSFFFPLDPAY,162

# Target: CaBem1-D1
# Assay: as above
# Method in brief: as §1
row,Binder,SPOT peptide array binding signal intensity
1,ALFRLSFFFPLDPAY,141

# Target: CaBzz1-D1
# Assay: as above
# Method in brief: as §1
row,Binder,SPOT peptide array binding signal intensity
1,ALFRLSFFFPLDPAY,574

# Target: CaBzz1-D2
# Assay: as above
# Method in brief: as §1
row,Binder,SPOT peptide array binding signal intensity
1,ALFRLSFFFPLDPAY,416

# Target: CaCyk3
# Assay: as above
# Method in brief: as §1
row,Binder,SPOT peptide array binding signal intensity
1,ALFRLSFFFPLDPAY,68

# Target: CaFus1
# Assay: as above
# Method in brief: as §1
row,Binder,SPOT peptide array binding signal intensity
1,ALFRLSFFFPLDPAY,4730

# Target: CaHof1
# Assay: as above
# Method in brief: as §1
row,Binder,SPOT peptide array binding signal intensity
1,ALFRLSFFFPLDPAY,10

# Target: CaHse1
# Assay: as above
# Method in brief: as §1
row,Binder,SPOT peptide array binding signal intensity
1,ALFRLSFFFPLDPAY,985

# Target: CaLsb1
# Assay: as above
# Method in brief: as §1
row,Binder,SPOT peptide array binding signal intensity
1,ALFRLSFFFPLDPAY,79.5

# Target: CaLsb4
# Assay: as above
# Method in brief: as §1
row,Binder,SPOT peptide array binding signal intensity
1,ALFRLSFFFPLDPAY,278

# Target: CaMyo5
# Assay: as above
# Method in brief: as §1
row,Binder,SPOT peptide array binding signal intensity
1,ALFRLSFFFPLDPAY,156

# Target: CaNbp2
# Assay: as above
# Method in brief: as §1
row,Binder,SPOT peptide array binding signal intensity
1,ALFRLSFFFPLDPAY,1460

# Target: CaRvs167
# Assay: as above
# Method in brief: as §1
row,Binder,SPOT peptide array binding signal intensity
1,ALFRLSFFFPLDPAY,578

# Target: CaRvs167-3
# Assay: as above
# Method in brief: as §1
row,Binder,SPOT peptide array binding signal intensity
1,ALFRLSFFFPLDPAY,964

# Target: CaSho1
# Assay: as above
# Method in brief: as §1
row,Binder,SPOT peptide array binding signal intensity
1,ALFRLSFFFPLDPAY,2260

# Target: CaSla1-D1-D2
# Assay: as above
# Method in brief: as §1
row,Binder,SPOT peptide array binding signal intensity
1,ALFRLSFFFPLDPAY,131

# Target: CaSla1-D3
# Assay: as above
# Method in brief: as §1
row,Binder,SPOT peptide array binding signal intensity
1,ALFRLSFFFPLDPAY,848

# Target: ScAbp1
# Assay: as above
# Method in brief: as §1
row,Binder,SPOT peptide array binding signal intensity
1,ALFRLSFFFPLDPAY,81.5

# Target: ScBbc1
# Assay: as above
# Method in brief: as §1
row,Binder,SPOT peptide array binding signal intensity
1,ALFRLSFFFPLDPAY,9.5

# Target: ScBem1-D1
# Assay: as above
# Method in brief: as §1
row,Binder,SPOT peptide array binding signal intensity
1,ALFRLSFFFPLDPAY,110

# Target: ScBzz1-D1
# Assay: as above
# Method in brief: as §1
row,Binder,SPOT peptide array binding signal intensity
1,ALFRLSFFFPLDPAY,218

# Target: ScBzz1-D2
# Assay: as above
# Method in brief: as §1
row,Binder,SPOT peptide array binding signal intensity
1,ALFRLSFFFPLDPAY,531

# Target: ScCyk3
# Assay: as above
# Method in brief: as §1
row,Binder,SPOT peptide array binding signal intensity
1,ALFRLSFFFPLDPAY,246

# Target: ScFus1
# Assay: as above
# Method in brief: as §1
row,Binder,SPOT peptide array binding signal intensity
1,ALFRLSFFFPLDPAY,3920

# Target: ScHof1
# Assay: as above
# Method in brief: as §1
row,Binder,SPOT peptide array binding signal intensity
1,ALFRLSFFFPLDPAY,2.5

# Target: ScHse1
# Assay: as above
# Method in brief: as §1
row,Binder,SPOT peptide array binding signal intensity
1,ALFRLSFFFPLDPAY,4160

# Target: ScLsb1
# Assay: as above
# Method in brief: as §1
row,Binder,SPOT peptide array binding signal intensity
1,ALFRLSFFFPLDPAY,70.2

# Target: ScLsb2
# Assay: as above
# Method in brief: as §1
row,Binder,SPOT peptide array binding signal intensity
1,ALFRLSFFFPLDPAY,24

# Target: ScLsb3
# Assay: as above
# Method in brief: as §1
row,Binder,SPOT peptide array binding signal intensity
1,ALFRLSFFFPLDPAY,674

# Target: ScLsb4
# Assay: as above
# Method in brief: as §1
row,Binder,SPOT peptide array binding signal intensity
1,ALFRLSFFFPLDPAY,104

# Target: ScMyo3
# Assay: as above
# Method in brief: as §1
row,Binder,SPOT peptide array binding signal intensity
1,ALFRLSFFFPLDPAY,35

# Target: ScMyo5
# Assay: as above
# Method in brief: as §1
row,Binder,SPOT peptide array binding signal intensity
1,ALFRLSFFFPLDPAY,62.8

# Target: ScNbp2
# Assay: as above
# Method in brief: as §1
row,Binder,SPOT peptide array binding signal intensity
1,ALFRLSFFFPLDPAY,802

# Target: ScPex13
# Assay: as above
# Method in brief: as §1
row,Binder,SPOT peptide array binding signal intensity
1,ALFRLSFFFPLDPAY,116

# Target: ScRvs167
# Assay: as above
# Method in brief: as §1
row,Binder,SPOT peptide array binding signal intensity
1,ALFRLSFFFPLDPAY,91.7

# Target: ScSho1
# Assay: as above
# Method in brief: as §1
row,Binder,SPOT peptide array binding signal intensity
1,ALFRLSFFFPLDPAY,2780

# Target: ScSla1-D1-D2
# Assay: as above
# Method in brief: as §1
row,Binder,SPOT peptide array binding signal intensity
1,ALFRLSFFFPLDPAY,120

# Target: ScSla1-D3
# Assay: as above
# Method in brief: as §1
row,Binder,SPOT peptide array binding signal intensity
1,ALFRLSFFFPLDPAY,426

# Target: SpAbp1-D1
# Assay: as above
# Method in brief: as §1
row,Binder,SPOT peptide array binding signal intensity
1,ALFRLSFFFPLDPAY,303

# Target: SpBbc1
# Assay: as above
# Method in brief: as §1
row,Binder,SPOT peptide array binding signal intensity
1,ALFRLSFFFPLDPAY,57.2

# Target: SpBzz1-D1
# Assay: as above
# Method in brief: as §1
row,Binder,SPOT peptide array binding signal intensity
1,ALFRLSFFFPLDPAY,838

# Target: SpBzz1-D2
# Assay: as above
# Method in brief: as §1
row,Binder,SPOT peptide array binding signal intensity
1,ALFRLSFFFPLDPAY,6.5

# Target: SpCyk3
# Assay: as above
# Method in brief: as §1
row,Binder,SPOT peptide array binding signal intensity
1,ALFRLSFFFPLDPAY,55

# Target: SpHof1
# Assay: as above
# Method in brief: as §1
row,Binder,SPOT peptide array binding signal intensity
1,ALFRLSFFFPLDPAY,844

# Target: SpHof1-2
# Assay: as above
# Method in brief: as §1
row,Binder,SPOT peptide array binding signal intensity
1,ALFRLSFFFPLDPAY,230

# Target: SpHof1-3
# Assay: as above
# Method in brief: as §1
row,Binder,SPOT peptide array binding signal intensity
1,ALFRLSFFFPLDPAY,1850

# Target: SpHse1
# Assay: as above
# Method in brief: as §1
row,Binder,SPOT peptide array binding signal intensity
1,ALFRLSFFFPLDPAY,2380

# Target: SpLsb1
# Assay: as above
# Method in brief: as §1
row,Binder,SPOT peptide array binding signal intensity
1,ALFRLSFFFPLDPAY,15.5

# Target: SpLsb4
# Assay: as above
# Method in brief: as §1
row,Binder,SPOT peptide array binding signal intensity
1,ALFRLSFFFPLDPAY,463

# Target: SpMyo1
# Assay: as above
# Method in brief: as §1
row,Binder,SPOT peptide array binding signal intensity
1,ALFRLSFFFPLDPAY,91

# Target: SpNbp2
# Assay: as above
# Method in brief: as §1
row,Binder,SPOT peptide array binding signal intensity
1,ALFRLSFFFPLDPAY,2350

# Target: SpPex13
# Assay: as above
# Method in brief: as §1
row,Binder,SPOT peptide array binding signal intensity
1,ALFRLSFFFPLDPAY,565

# Target: SpRvs167
# Assay: as above
# Method in brief: as §1
row,Binder,SPOT peptide array binding signal intensity
1,ALFRLSFFFPLDPAY,131

# Target: SpSla1-D1-D2
# Assay: as above
# Method in brief: as §1
row,Binder,SPOT peptide array binding signal intensity
1,ALFRLSFFFPLDPAY,8

# Target: SpSla1-D3
# Assay: as above
# Method in brief: as §1
row,Binder,SPOT peptide array binding signal intensity
1,ALFRLSFFFPLDPAY,192
